Compound activity: PubChem BioAssay, several laboratories
hgDAF-12 ag: activates the H. glycines DAF-12 receptor ligand-binding domain. HEK293 GAL4-hgDAF12 UAS-luciferase reporter, agonist luminescence; normalized to butyrate control. activation, % at 6.8 µM. 1.8% of 370,000 active. AID 687014;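 active = activation above a cutoff set at the mean of all screened compounds plus 3 SD, cut at about 10% in these data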;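 note: 0% = DMSO wells and 100% = sodium butyrate wells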
hcDAF-12 act: activates DAF-12 receptor from parasite H. contortus; 1.4% of 370,000 active; AID 652067; HEK293 hcDAF-12 lit1-tk-luc reporter, luminescence; 0% DMSO, 100% Δ7-dafachronic acid; activation, % at 6.8 µM;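 active = activation above the mean of all tested compounds plus 3 SD, cut at about 5.5% in these data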;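 note: 100% = response to 3 µM Δ7-dafachronic acid high control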
Wnt bcat act: activators of Wnt/beta-catenin signaling | Wnt/beta-catenin reporter cell assay, activator, plate reader | activation, % at 9.35 µM | 1.2% of 300,000 active | AID 743398; in the data active = activation above about 30%, passing the limit was not always enough;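 note: 0% = neutral control wells and 100% = positive control wells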
esBAF inh: inhibitors of esBAF chromatin remodeling in mouse ES cells. Bmi1-luciferase knock-in reporter, 24 h; 100% = twice the neutral-well signal. reporter increase, % at 12.5 µM. 2% of 350,000 active; in the data active = activation above about 40%;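 note: 0% = median of the plate's neutral control wells and 100% = double that signal; a rise in the Bmi1 reporter signal indicates esBAF inhibition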
DAX1 inh: blocks DAX1 repression of SF-1 activated StAR promoter | HEK293T StAR-luciferase reporter, SF-1/DAX-1 repression relief | inhibition, % at 6.8 µM | 1.1% of 370,000 active;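 active = inhibition above the mean over all tested compounds plus 3 SD, cut at about 3.6% in these data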;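 note: 0% = DAX-1 cells with DMSO and 100% = cells lacking DAX-1 with DMSO; higher inhibition means more luminescence from relief of DAX-1 repression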
ssDAF-12 act: activators of S. stercoralis DAF-12 nuclear receptor | HEK293 ssDAF-12/GRIP1 lit1-tk-luc reporter, luminescence; % of 3 µM dafachronic acid response | activation, % at 6.8 µM | 1% of 370,000 active | AID 652126;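 active = activation above the mean over all tested compounds plus 3 SD, cut at about 0.9% in these data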;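 note: 0% = DMSO-only wells and 100% = 3 µM delta7-dafachronic acid wells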
Starred values were filed as active, the others as inactive. Only some compounds are listed: those with a hit (about 4.2% of all), similar ones and a draw of the others.

Screening CN(C)C=Nc1ccc(Cl)c(Cl)c1 returned hgDAF-12 ag 1.6, hcDAF-12 act -1.7, Wnt bcat act 0.7, DAX1 inh -0.3 and ssDAF-12 act -1.5.
C[C@@H]1CN([C@H](C)CO)C(=O)c2cc(-c3ccccc3F)cnc2O[C@@H]1CN(C)C(=O)c1cnccn1 was read as esBAF inh -7.6.
`O=C(C[C@@H]1CC[C@H]2[C@@H](COC[C@@H](O)CN2CC2CCOCC2)O1)N1CCOCC1` gave esBAF inh -5.1.
`CCCN1CCC(=O)N(CCSc2ccccc2)CC1` gave hgDAF-12 ag 10.6*, hcDAF-12 act 2.6, Wnt bcat act 23.3, esBAF inh 6.9, DAX1 inh 1.4 and ssDAF-12 act -0.5.
Screening C=CCSc1n[nH]c(-c2ccc(OCCCC)cc2)n1 returned hgDAF-12 ag 5.6, hcDAF-12 act 0.8, Wnt bcat act -1.7, esBAF inh 47.5*, DAX1 inh 2.0 and ssDAF-12 act 0.9*.
For C=CCOC(=O)/C(=C\c1cccc2ccccc12)NC(=O)c1ccccc1 the results were hgDAF-12 ag 7.4, hcDAF-12 act 2.1, esBAF inh 55.8*, DAX1 inh 0.0 and ssDAF-12 act 0.1.
`COC(=O)Cn1c(C(O)c2ccccc2)nc2ccccc21` (stereo not given) gave hgDAF-12 ag -0.7, hcDAF-12 act 1.6, Wnt bcat act 0.3, esBAF inh -0.9, DAX1 inh 0.1 and ssDAF-12 act 1.7*.
For C[C@H]1CCCCO[C@H](CN(C)Cc2ccc(C(=O)O)cc2)[C@@H](C)CN([C@@H](C)CO)C(=O)c2cc(NS(=O)(=O)c3cccs3)ccc2O1 the results were esBAF inh 6.7.
Screening C=C1c2ccccc2O[C@H](C(=O)OCC)[C@@H]1C1CCCCC1 returned hgDAF-12 ag 1.3, hcDAF-12 act 1.6, Wnt bcat act -1.6, esBAF inh -8.2, DAX1 inh 4.1* and ssDAF-12 act -1.0.
`CSc1nc(Cl)c(Cc2ccc(OCC(C)C)cc2)c(N2CCOCC2)n1` gave hgDAF-12 ag 0.0, hcDAF-12 act 5.9*, Wnt bcat act -9.7, esBAF inh -3.7, DAX1 inh -0.6 and ssDAF-12 act -0.7.
Screening Cc1ccc(NC(=O)Nc2ccnc(-c3cccnc3)n2)cc1 returned hgDAF-12 ag 5.3, hcDAF-12 act 1.2, Wnt bcat act 54.8*, DAX1 inh -0.7 and ssDAF-12 act -1.5.
For Fc1ccc(-c2nc3ccc(Br)cn3c2Cc2cccc(Cl)c2)cc1 the results were hgDAF-12 ag 2.5, hcDAF-12 act 0.2, Wnt bcat act -2.1, esBAF inh 0.2, DAX1 inh 0.9 and ssDAF-12 act -0.9.
O=C(COc1ccccc1Cl)c1ccc2c(c1)CCCC2 was read as hgDAF-12 ag 12.1*, hcDAF-12 act 2.6, esBAF inh 24.3, DAX1 inh 1.0 and ssDAF-12 act 0.0.
For C[C@H](CO)N1C[C@H](C)[C@@H](CN(C)S(=O)(=O)c2cn(C)cn2)Oc2ccc(NS(=O)(=O)c3ccc(Cl)cc3)cc2C1=O the results were esBAF inh 2.1.
`Cc1ccc(-c2nc3cc(N)ccc3o2)c(C)c1` gave hgDAF-12 ag 12.4*, hcDAF-12 act 4.8, esBAF inh -44.7, DAX1 inh 2.5 and ssDAF-12 act 0.0.
CO[C@@H]1CN(C)C(=O)c2ccc(NC(C)=O)cc2OC[C@H](C)N(C(=O)CN2CCOCC2)C[C@H]1C was read as esBAF inh 6.5.
`CNC(=O)c1ccc(OC2CSC2)cc1` gave hgDAF-12 ag 0.5, hcDAF-12 act 0.4, Wnt bcat act -0.7, esBAF inh -0.2, DAX1 inh -0.6 and ssDAF-12 act -0.9.
For CC(CN1CCCCC1)OC(=O)c1ccc2c(c1)OCCO2 (stereo not given) the results were hgDAF-12 ag 6.6, hcDAF-12 act 4.0, Wnt bcat act 12.7, esBAF inh 12.5, DAX1 inh 1.0 and ssDAF-12 act -0.5.
`COc1ccccc1-c1nn2c(-c3ccco3)nnc2s1` gave hgDAF-12 ag 7.9, hcDAF-12 act 1.9, Wnt bcat act 1.1, esBAF inh 65.1*, DAX1 inh 2.9 and ssDAF-12 act -0.1.
CC(/C=N/NC(=O)c1n[nH]c2c1CCC2)=C\c1ccccc1 was read as hgDAF-12 ag 2.4, hcDAF-12 act 3.4, DAX1 inh 3.5 and ssDAF-12 act 0.2.
